Data published in PubChem BioAssay (EPA / NIEHS).
Calls of active or inactive are those of the source. The calls were made as follows: active = hit-call score of the fitted dose curve at least 0.9, where 1 is the maximum; inactive = score below 0.9.

What was measured:
[1] = Tanguay_ZF_120hpf_DP24: Oregon State University Tanguay Lab 24 Hour Post-fertilization zebrafish Assay for Delayed Development (AID 2284390)
Procedure, shortened: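 Dechorionated 5D wild-type zebrafish embryos exposed statically from 6 hpf, one per well, 0.64% DMSO final, 28 C, sealed and dark. Developmental progression scored at 24 hpf by brightfield as binary present/absent; dead embryos excluded.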

[2] = Tanguay_ZF_120hpf_CRAN: Oregon State University Tanguay Lab 120 Hour Post-fertilization zebrafish Assay for Craniofacial Malformation (AID 2284397)
Procedure, shortened: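 Dechorionated Tropical 5D wild-type zebrafish embryos, one per well, were statically exposed from 6 to 120 hpf at 28C in 0.64% DMSO, with 5uM trimethyltin chloride as positive control. Craniofacial malformation was scored present/absent by brightfield microscopy, relative to DMSO.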

[3] = Tanguay_ZF_120hpf_AXIS: Oregon State University Tanguay Lab 120 Hour Post-fertilization zebrafish Assay for Axial Malformation (AID 2284398)
Procedure, shortened: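 Dechorionated 5D wild-type zebrafish embryos exposed statically, one per well, from 6 to 120 hpf at 28C, 0.64% DMSO. Axial malformation scored as present/absent by brightfield microscopy at 120 hpf; dead embryos not scored.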

[4] = Tanguay_ZF_120hpf_MORT: Oregon State University Tanguay Lab 120 Hour Post-fertilization zebrafish Assay for Mortality (AID 2284399)
Procedure, shortened: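 Dechorionated wild-type Tropical 5D zebrafish embryos, one per well from 6 hpf, static exposure to 120 hpf at 28C in sealed dark plates, 0.64% DMSO final. Mortality scored as binary by brightfield at 24 and 120 hpf.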

[5] = Tanguay_ZF_120hpf_EDEM: Oregon State University Tanguay Lab 120 Hour Post-fertilization zebrafish Assay for Edema Malformation (AID 2284400)
Procedure, shortened: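 Dechorionated Tropical 5D wild-type embryos, one per well, statically exposed from 6 to 120 hpf at 28C in 0.64% DMSO. Edema scored present/absent by brightfield microscopy at 120 hpf; dead embryos not scored; fit versus DMSO.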

[6] = Tanguay_ZF_120hpf_BRN: Oregon State University Tanguay Lab 120 Hour Post-fertilization zebrafish Assay for Brain Region Malformation (AID 2284402)
Procedure, shortened: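 Dechorionated wild-type Tropical 5D zebrafish embryos exposed statically from 6 to 120 hpf at 28C, one per well, 0.64% DMSO final. Brain malformation scored at 120 hpf by brightfield as present/absent; dead embryos not scored.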

[7] = Tanguay_ZF_120hpf_TCHR: Oregon State University Tanguay Lab 120 Hour Post-fertilization zebrafish Assay for Touch Responsive (AID 2284403)
Procedure, shortened: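 Dechorionated Tropical 5D wild-type zebrafish embryos, one per well from 6 hpf, were statically exposed to 120 hpf at 28 °C (0.64% DMSO). Touch response was scored present/absent at 120 hpf and not scored in dead larvae.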

[8] = Tanguay_ZF_120hpf_ANY: Oregon State University Tanguay Lab 120 Hour Post-fertilization zebrafish Assay for Any Mortality and Malformation (AID 2284404)
Procedure, shortened: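 Dechorionated Tropical 5D wild-type embryos, one per well from 6 hpf, static exposure in sealed, dark plates at 28C until 120 hpf, 0.64% DMSO final. Brightfield scoring of mortality and malformations as binary presence/absence, pooling 13 morphology endpoints.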

[9] = CCTE_Padilla_ZF_Score.Craniofacial: CCTE's 144 Hour Post-fertilization zebrafish Assay Score for Craniofacial Malformation, Padilla Lab (AID 2284405)
Procedure, shortened: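 Wild-type zebrafish embryos (with chorions), one per well in 10% Hanks', were dosed at 6–8 hpf in sealed plates and kept at 26C. They were rinsed at 5 dpf. At 6 dpf two blinded assessors scored craniofacial malformations by brightfield stereomicroscopy.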

[10] = CCTE_Padilla_ZF_Score.Edema: CCTE's 144 Hour Post-fertilization zebrafish Assay Score for Edema Malformation, Padilla Lab (AID 2284406)
Procedure, shortened: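 Wild-type zebrafish embryos, one per well in Hanks' solution, dosed at 6-8 hpf, sealed and reared at 26C on a 14:10 h cycle; rinsed on 5 dpf. At 6 dpf, blinded assessors scored edema by stereomicroscopy.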

[11] = CCTE_Padilla_ZF_Score.Spine: CCTE's 144 Hour Post-fertilization zebrafish Assay Score for Spine Malformation, Padilla Lab (AID 2284407)
Procedure, shortened: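 Wild-type zebrafish embryos, one per well in Hanks' solution, dosed at 6–8 hpf in sealed plates at 26C, 14:10 h light:dark; rinsed at 5 dpf. Two blinded assessors scored spinal defects by stereomicroscopy at 6 dpf; fitted versus DMSO.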

[12] = CCTE_Padilla_ZF_Score.Swim_bladder: CCTE's 144 Hour Post-fertilization zebrafish Assay Score for Swim Bladder Malformation, Padilla Lab (AID 2284408)
Procedure, shortened: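 Wild-type zebrafish embryos, one per well in 10% Hanks', dosed at 6–8 hpf, sealed, reared at 26C and rinsed at 5 dpf. Blinded assessors scored uninflated swim bladder by stereomicroscopy at 6 dpf, relative to DMSO.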

[13] = CCTE_Padilla_ZF_Score.Living: CCTE's 144 Hour Post-fertilization zebrafish Assay Score for Viability, Padilla Lab (AID 2284410);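 also: larval death at 6 dpf judged by absent heartbeat or coagulation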
Procedure, shortened: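 Wild-type zebrafish embryos were exposed singly from 6–8 hpf in sealed wells of Hanks' solution at 26C, then rinsed at 5 dpf. At 6 dpf, blinded assessors scored mortality (no heartbeat or coagulation) by stereomicroscopy, fitted against DMSO.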

[14] = CCTE_Padilla_ZF_Score.General: CCTE's 144 Hour Post-fertilization zebrafish Assay Score for General Malformation, Padilla Lab (AID 2284411)
Procedure, shortened: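 Wild-type zebrafish embryos were plated singly at 6-8 hpf in 10% Hanks' and exposed in sealed wells at 26C until rinsed on 5 dpf. At 6 dpf two blinded assessors scored mortality, hatching and malformations by stereomicroscopy; gain-of-signal versus DMSO.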

[15] = CCTE_Padilla_ZF_Score.Tail: CCTE's 144 Hour Post-fertilization zebrafish Assay Score for Tail Malformation, Padilla Lab (AID 2284414)
Procedure, shortened: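 Wild-type zebrafish embryos, one per well in 200 uL 10% Hanks', dosed at 6-8 hpf, sealed, and kept at 26 C on a 14:10 h light cycle. Chemical was rinsed out at 5 dpf. Blinded brightfield scoring of tail defects followed at 6 dpf.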

[16] = CCTE_Padilla_ZF_Score.Blood_pooling: CCTE's 144 Hour Post-fertilization zebrafish Assay Score for Blood Pooling, Padilla Lab (AID 2284415)
Procedure, shortened: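 Wild-type outbred zebrafish embryos, one per well in 10% Hanks', exposed from 6–8 hpf in sealed plates at 26C on 14:10 h light:dark, rinsed at 5 dpf. Blinded stereomicroscope scoring of blood pooling at 6 dpf; gain-of-signal versus DMSO.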

[17] = CCTE_Padilla_ZF_Score.Any: CCTE's 144 Hour Post-fertilization zebrafish Assay Score for Any Mortality or Malformation, Padilla Lab (AID 2284416)
Procedure, shortened: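 Wild-type zebrafish embryos with chorions, one per well in 10% Hanks' from 6–8 hpf, dosed in sealed plates at 26 C, 14:10 h light:dark; rinsed at 5 dpf; blinded scoring at 6 dpf for death or malformation, versus DMSO.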

[18] = CCTE_Padilla_ZF_Score.Position: CCTE's 144 Hour Post-fertilization zebrafish Assay Score for Position, Padilla Lab (AID 2284409)
Procedure, shortened: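 Wild-type zebrafish embryos (with chorions) exposed singly from 6–8 hpf in sealed wells of Hanks' solution at 26C, rinsed at 5 dpf. At 6 dpf, blinded assessors scored abnormal water-column position by brightfield stereomicroscopy, relative to DMSO.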

Measured: AC50

O=C(CC(=O)C(F)(F)C(F)(F)F)C(F)(F)F
active: [8] 0.0499 µM
not listed: [18]
inactive: all other assays above

O=C(O)C(F)(F)C(F)(F)C(F)(F)C(F)(F)C(F)(F)C(F)(F)C(F)(F)C(F)(F)C(F)(F)C(F)F
active: [4] 37 µM | [8] 28.8 µM | [10] 14.9 µM | [13] 17.5 µM | [14] 15.8 µM | [17] 15 µM
inactive: all other assays above

O=S(=O)(OCC(F)F)C(F)(F)F
not listed: [18]
inactive: all other assays above

O=C(O)C(F)(F)C(F)(F)F
not listed: [18]
inactive: all other assays above

C=CC(F)(F)C(F)(F)C(F)(F)C(F)(F)C(F)(F)C(F)(F)C(F)(F)C(F)(F)F
not listed: [18]
inactive: all other assays above

O=C(O)C=C(C(F)(F)F)C(F)(F)F
not listed: [18]
inactive: all other assays above

O=C(O)C(F)(F)C(F)(F)C(F)(F)C(F)(F)C(F)(F)C(F)(F)C(F)(F)C(F)(F)C(F)(F)C(F)(F)C(F)(F)C(F)(F)F
active: [4] 7.47 µM | [8] 26.3 µM
not listed: [18]
inactive: all other assays above

O=S(=O)(OCCOC(F)(F)F)C(F)(F)F
inactive: all assays above

COC(=O)CCC(F)(F)C(F)(F)C(F)(F)C(F)(F)F
inactive: [1] | [2] | [3] | [4] | [5] | [6] | [7] | [8]

O=C(O)C(F)(F)C(F)(F)C(F)(F)C(F)(F)C(F)(F)C(F)(F)C(F)(F)C(F)(F)C(F)(F)C(F)(F)C(F)(F)C(F)(F)C(F)(F)F
not listed: [18]
inactive: all other assays above

FC(F)(F)C(F)(F)C(F)(F)N(C(F)(F)C(F)(F)C(F)(F)F)C(F)(F)C(F)(F)C(F)(F)F
not listed: [18]
inactive: all other assays above

CCO[Si](CCC(F)(F)C(F)(F)C(F)(F)C(F)(F)C(F)(F)C(F)(F)F)(OCC)OCC
inactive: all assays above

OCCCC(F)(F)C(F)(F)C(F)(F)C(F)(F)C(F)(F)C(F)(F)C(F)(F)F
active: [10] 36.4 µM | [12] 88.1 µM | [17] 38.7 µM
not listed: [18]
inactive: all other assays above

OCC(F)(F)C(F)(F)C(F)(F)C(F)(F)C(F)(F)C(F)(F)F
active: [8] 112 µM | [10] 84.7 µM | [13] 88 µM | [16] 93.7 µM | [17] 80.5 µM
inactive: all other assays above

CCCCCCCCC(F)(F)C(F)(F)C(F)(F)C(F)(F)C(F)(F)C(F)(F)F
not listed: [18]
inactive: all other assays above
